Screens (PubChem BioAssay)
Shown is part of a subset that was picked to be rich in hits.
PI4K2A block – blocks human PI4K2A kinase activity | AID 1346378 | Q9BTU6 | activity change, negative = inhibition, % at 76.9 µM | purified PI4K2A, ADP-Glo luminescence, 1 h; hits give low values | 420,000 tested, 0.13% active; in the data active means activity change below about -50%; inconclusive means mostly about -30% to -49%;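 further: -100% = wells without enzyme as full effect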
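PI4K2A activity was measured by ADP-Glo luminescence: enzyme (4 ug/mL stock) and phosphatidylinositol (1.2 mM stock) in Tris pH 7.5/MgCl2/EGTA/Triton X-100 buffer were reacted with ATP (300 microM stock) for one hour at ambient temperature.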
PGK inhibitor – blocks T. brucei phosphoglycerate kinase. Potency, µM (titrated, usually from 57.5 µM), inactives show top-dose activity change, negative = inhibition, most hits filed as inhibitors. AID 602233. PGK/GAPDH coupled, Kinase-Glo luminescence, 60 min. 380,000 tested, 0.043% active. P07378; further: potency means the concentration at half of the fitted maximal effect; nearly all actives have a fitted effect of over 60% in size
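Luminescent ATP detection (Kinase-Glo Plus) follows a 60-minute room-temperature incubation, with wells lacking PGK as controls. Buffer: 100 mM TEA (pH 7.6), 5 mM MgCl2, 0.01% Tween-20. Coupling enzyme GAPDH (100 nM final) supplies unstable 1,3-BPG in-well.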
Pin1 inh – inhibitors of human Pin1; Q13526; Pin1 FP peptide displacement, HiFluor488, 10 min; Potency, µM (series often up to 115 µM), without a hit: at the highest dose activity, negative = inhibition, most hits filed as inhibitors; 390,000 tested, 0.009% active; active means well fitted inhibition curve with a large enough effect in the polarisation, with a control signal flat, not every such curve was filed as active; inconclusive means small, poorly fitted or top-dose-only effect, or effect the other way, or a change in a side signal; inactive means no such curve, though single readings can be large or run the other way; the % refers to the polarisation; further: potency means the concentration at half of the fitted maximal effect
Target sequence (Q13526 whole entry, looked up): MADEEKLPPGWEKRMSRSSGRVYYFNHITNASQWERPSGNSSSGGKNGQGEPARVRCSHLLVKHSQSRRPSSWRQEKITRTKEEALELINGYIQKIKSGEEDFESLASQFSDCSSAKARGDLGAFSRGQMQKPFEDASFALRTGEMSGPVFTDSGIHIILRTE
Tb PFK block – T. brucei PFK enzyme inhibition. O15648. T. brucei PFK, ADP-Glo luminescence. Potency, µM (doses to about 57.5 µM), for inactives: at the highest dose activity, negative = inhibition, hits mostly inhibitors. 330,000 tested, 0.17% active. AID 485367;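 further: potency means the concentration at half of the fitted maximal effect; 0% = uninhibited 1x PFK enzyme wells and -100% = no-enzyme wells; nearly all actives have a fitted effect of over 60% in size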
Target sequence (O15648 whole entry, looked up): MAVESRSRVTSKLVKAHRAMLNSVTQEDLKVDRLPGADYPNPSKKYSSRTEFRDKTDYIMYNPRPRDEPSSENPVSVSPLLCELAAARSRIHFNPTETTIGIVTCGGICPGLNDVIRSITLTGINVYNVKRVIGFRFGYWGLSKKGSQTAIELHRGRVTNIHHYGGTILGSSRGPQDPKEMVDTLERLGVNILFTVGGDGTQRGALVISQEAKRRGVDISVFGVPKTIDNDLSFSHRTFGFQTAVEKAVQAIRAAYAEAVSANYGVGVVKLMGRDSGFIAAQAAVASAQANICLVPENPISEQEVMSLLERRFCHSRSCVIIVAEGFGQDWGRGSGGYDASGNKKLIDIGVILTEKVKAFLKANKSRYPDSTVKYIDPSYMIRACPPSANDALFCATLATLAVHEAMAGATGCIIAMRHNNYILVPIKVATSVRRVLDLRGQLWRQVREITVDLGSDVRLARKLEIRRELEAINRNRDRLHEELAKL
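PFK 1.25 nM, F6P 0.5 mM, ATP 0.1 mM, 0.1 M TEA pH 8.0, 5 mM MgCl2, 0.01% Tween20, 0.1% BSA; 45 min RT. ADP-Glo readout. qHTS titration up to 57 uM; curves fitted, compounds curve-classed.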
PI5P4K alpha inh – PI5P4K alpha (human) kinase inhibition | max response, % | P48426 | 330,000 tested, 1.2% active | AID 652105 | PI5P4Kalpha enzyme, ADP-Glo luminescence, 60 min; hits give low values; active means max response of -50% or lower; inconclusive means between -30% and -50%; inactive means -30% or higher; further: value at the top dose of about 77 µM
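Human PI5P4Kalpha with substrate in 0.038 M HEPES pH 7.4, 0.28 mM EGTA, 0.1% CHAPS, 5% DMSO; reaction started with 5 microM ATP (final), 60 min at room temperature. ADP formed read by ADP-Glo luminescence.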
An asterisk follows results filed as active. Unless noted, the call rests on the fitted dose curve; in most records, active means well fitted curve in the direction sought with a large enough effect; inconclusive means small, poorly fitted or top-dose-only effect, or another doubt; inactive means no such curve, though single readings can be large; an effect the other way counts as inactive or inconclusive. Unless noted, on the % scale 0 is the no-effect control and ±100 the full control effect.

What do the screens show for `COC(=O)c1ccccc1NC(=O)c1cnc(Nc2ccc(OC)cc2)c2ccccc12`?
PI4K2A block: -8.0; PGK inhibitor: -8.3%; Pin1 inh: 9.1%

How did CCCCC1=CC2=CC(=O)C(C)(OC(=O)CC)C(=O)C2=CO1 (stereo unspecified) do in these assays?
PI4K2A block: -15.7; PGK inhibitor: -17.9%; Pin1 inh: inconclusive; PI5P4K alpha inh: -65.0*

What do the screens show for `CC(C)c1c(O)nc(SCC(=O)N2CCCCC2)[nH]c1=O`?
PI4K2A block: 4.5; PGK inhibitor: inactive; Pin1 inh: -17.9%; Tb PFK block: -0.9%; PI5P4K alpha inh: -4.1

Results for COC(=O)c1cc(C)nc2c1C(=O)C(=O)C=C2N1CCOCC1 ?
PI4K2A block: -83.1*; PGK inhibitor: inconclusive; Tb PFK block: -5.0%; PI5P4K alpha inh: -15.5

Results for COC(=O)N/N=C/c1ccc(OC(=O)/C=C/c2ccco2)cc1 ?
PI4K2A block: -5.2; PGK inhibitor: -9.9%; Pin1 inh: 6.0%; Tb PFK block: inconclusive; PI5P4K alpha inh: -50.6*

Results for O=C(O)CCNc1nc(C(F)(F)F)nc2ccccc12 ?
PI4K2A block: 1.9; PGK inhibitor: -2.3%; Pin1 inh: inconclusive; Tb PFK block: 0.0%; PI5P4K alpha inh: 0.7

What do the screens show for `O=C(O)c1ccc(/C=N/NC(=O)c2ccc(CN3c4cccc5cccc(c45)S3(=O)=O)cc2)cc1`?
PI4K2A block: -5.3; PGK inhibitor: inconclusive; Tb PFK block: -7.3%; PI5P4K alpha inh: -54.0*

What do the screens show for `Cc1cc(/C=N/NC(N)=S)c(O)c(/C=N/NC(N)=S)c1`?
PI4K2A block: -6.8; PGK inhibitor: -0.9%; Tb PFK block: 2.7%; PI5P4K alpha inh: -63.8*

How did COc1ccc(C=C2CCc3ccccc3C2=O)cc1 do in these assays?
PI4K2A block: -82.7*; PI5P4K alpha inh: inconclusive

Results for O=C1N=C(N2CCCCC2)SC1=C1CCCCC1 ?
PI4K2A block: 7.7; PGK inhibitor: -4.3%; Pin1 inh: 6.9%; Tb PFK block: -0.6%; PI5P4K alpha inh: -7.0

Results for O=C(COC(=O)/C=C/c1cc(Br)ccc1F)Nc1ccc2[nH]c(=O)[nH]c2c1 ?
PI4K2A block: -1.0; PGK inhibitor: 0.3%; Pin1 inh: 4.0%; Tb PFK block: 3.9%; PI5P4K alpha inh: -16.2

What do the screens show for `COc1cc([N+](=O)[O-])cc(/C=N/NC(=O)c2cc(-c3ccccc3)nc3ccccc23)c1O`?
PI4K2A block: -3.3; PGK inhibitor: -7.7%; Pin1 inh: 30.2%; Tb PFK block: 14.3%; PI5P4K alpha inh: -57.3*

Results for COc1ccc(NC(=O)N(C)C[C@H]2Oc3c(NC(=O)Cc4ccccc4)cccc3C(=O)N([C@H](C)CO)C[C@@H]2C)cc1 ?
PI4K2A block: 2.9; PGK inhibitor: inactive; Pin1 inh: -11.1%; Tb PFK block: 6.1%; PI5P4K alpha inh: -4.0

Results for COc1ccccc1NS(=O)(=O)c1cccc(C(=O)OCc2nc3ccccc3s2)c1 ?
PI4K2A block: 4.8; PGK inhibitor: 5.1%; Pin1 inh: inconclusive; Tb PFK block: 1.7%; PI5P4K alpha inh: -7.0

How did Cc1ccc(-n2ncc(-c3n[nH]c(=S)o3)c2N)cc1C do in these assays?
PI4K2A block: 0.6; PGK inhibitor: -3.8%; PI5P4K alpha inh: -75.5*

What do the screens show for `N=C1C(c2nc(-c3cccc([N+](=O)[O-])c3)cs2)=C(O)CN1NC(=O)c1ccco1`?
PI4K2A block: -8.3; PGK inhibitor: -18.2%; Pin1 inh: inconclusive; Tb PFK block: 0.2%; PI5P4K alpha inh: -55.2*

Results for NC(=O)C1(NC2CCCCC2)CCN(Cc2ccccc2)CC1 ?
PI4K2A block: -8.7; PGK inhibitor: inactive; Pin1 inh: -11.7%; PI5P4K alpha inh: -5.1

How did C=CCN=c1scc(-c2ccco2)n1/N=C/c1ccc(O)c(O)c1O do in these assays?
PI4K2A block: -5.7; PGK inhibitor: -4.2%; Pin1 inh: inconclusive; Tb PFK block: 0.8%; PI5P4K alpha inh: -72.9*

How did Cc1[nH]n(-c2ccccc2)c(=S)c1C=Nc1ccc([N+](=O)[O-])cc1 do in these assays?
PI4K2A block: 4.6; PGK inhibitor: inactive; Pin1 inh: 7.1%; Tb PFK block: inconclusive; PI5P4K alpha inh: -79.2*

Results for COc1ccc(S(=O)(=O)N2CCOCC2)cc1NC(=O)CN1C(=O)CN(C)C1=O ?
PI4K2A block: 2.0; PGK inhibitor: -4.4%; Pin1 inh: -2.9%; Tb PFK block: -5.5%; PI5P4K alpha inh: 0.9

Results for O=c1[nH]c(=O)c2nnc(N/N=C/c3ccccc3F)nc2[nH]1 ?
PI4K2A block: -0.2; PGK inhibitor: 8.2%; Pin1 inh: -0.3%; Tb PFK block: -3.9%; PI5P4K alpha inh: -88.0*

How did CC(=O)N(\C=C/C=C/C=C1\Sc2ccccc2C1=O)c1ccccc1 do in these assays?
PI4K2A block: -16.1; PGK inhibitor: -17.7%; Pin1 inh: inconclusive; Tb PFK block: inconclusive; PI5P4K alpha inh: -66.2*

What do the screens show for `Cn1c(=O)[nH]c(=O)c2[nH]c(NCCCN3CCOCC3)nc21`?
PI4K2A block: 0.9; PGK inhibitor: -4.6%; Pin1 inh: -1.0%; Tb PFK block: 0.5%; PI5P4K alpha inh: -2.2

What do the screens show for `C=CCn1c(SCC(=O)Nc2ccccc2F)nc2ccccc2c1=O`?
PI4K2A block: -1.7; PGK inhibitor: -8.2%; Pin1 inh: -0.8%; Tb PFK block: 0.7%; PI5P4K alpha inh: -6.0

Results for COc1cc2c(C(=O)N3CCN(c4cc(Cl)ccc4C)CC3)cn(CC(C)C)c(=O)c2cc1OC ?
PI4K2A block: 2.0; PGK inhibitor: -10.2%; Pin1 inh: -4.3%

How did COc1ccccc1Nc1nc(NCc2ccco2)c2ccccc2n1 do in these assays?
PI4K2A block: -6.9; PGK inhibitor: 7.4%; Pin1 inh: 1.8%; Tb PFK block: 1.3%; PI5P4K alpha inh: -6.3

What do the screens show for `CC(=O)Oc1cc2cccc(OC(C)=O)c(=O)c2c(OC(C)=O)c1OC(C)=O`?
PI4K2A block: -13.2; PGK inhibitor: inconclusive; Pin1 inh: inconclusive; Tb PFK block: inconclusive; PI5P4K alpha inh: -89.3*

How did CCOC(=O)c1cnc2ccc(Cl)cc2c1Nc1ccc(N2CCOCC2)cc1 do in these assays?
PI4K2A block: -1.3; PGK inhibitor: 4.3%; Pin1 inh: 1.2%

What do the screens show for `COc1ccc(-n2c(C)cc(/C=C/c3nc(O)c([N+](=O)[O-])c(=O)[nH]3)c2C)cc1`?
PI4K2A block: -5.7; PGK inhibitor: -19.3%; Pin1 inh: -0.7%; Tb PFK block: -1.2%; PI5P4K alpha inh: -51.7*

Results for Cc1nnc(NC(=O)C2CC(=O)N(c3ccc4c(c3)OCCO4)C2)s1 (stereo unspecified) ?
PI4K2A block: -3.5; PGK inhibitor: -3.1%; Pin1 inh: -3.0%; Tb PFK block: -4.3%; PI5P4K alpha inh: -1.3

Results for Cc1ccc2occ(/C=N/O)c(=O)c2c1 ?
PI4K2A block: -25.6; PGK inhibitor: -8.8%; Pin1 inh: -2.2%; Tb PFK block: -1.5%; PI5P4K alpha inh: -10.3
